Assay results published in article PMC5700166.

Assays:
Test in all cases: protein-binding microarray (PBM); PBM: ~300 nM protein, 6 mM HEPES pH 7.8, 80 mM KCl, 0.5 mM EDTA, 0.5 mM EGTA, 6% glycerol, 35 ng/ul poly-dIdC, 1% milk, 1 h, room temperature; Ap Aiptasia and Nv Nematostella (sea anemones) / Co Capsaspora / Aq Amphimedon (sponge) / Dm Drosophila / Hu human; RHD is the Rel homology domain; high values mean tight binding
Settings in all cases: dsDNA, one strand shown
[1] = molecular target: T1, GST-Ap-NF-kB RHD (Exaiptasia pallida (Aiptasia), UniProt A0A913YAJ5 2-422)
T1 sequence: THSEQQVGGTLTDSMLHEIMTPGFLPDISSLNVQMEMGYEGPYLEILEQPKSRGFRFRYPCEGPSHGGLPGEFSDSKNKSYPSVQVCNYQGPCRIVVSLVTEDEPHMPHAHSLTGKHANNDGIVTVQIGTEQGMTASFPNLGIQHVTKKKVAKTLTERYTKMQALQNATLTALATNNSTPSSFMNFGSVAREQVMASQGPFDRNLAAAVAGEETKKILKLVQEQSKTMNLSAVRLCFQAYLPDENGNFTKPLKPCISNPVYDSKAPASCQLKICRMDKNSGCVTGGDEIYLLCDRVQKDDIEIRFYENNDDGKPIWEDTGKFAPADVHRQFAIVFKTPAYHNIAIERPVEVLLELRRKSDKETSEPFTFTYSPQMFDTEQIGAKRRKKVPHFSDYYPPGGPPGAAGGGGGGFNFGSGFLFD

[2] = molecular target: T2, GST-Nv-NF-kB (Cys allele) (Nematostella vectensis, UniProt E5G601 2-411)
T2 sequence: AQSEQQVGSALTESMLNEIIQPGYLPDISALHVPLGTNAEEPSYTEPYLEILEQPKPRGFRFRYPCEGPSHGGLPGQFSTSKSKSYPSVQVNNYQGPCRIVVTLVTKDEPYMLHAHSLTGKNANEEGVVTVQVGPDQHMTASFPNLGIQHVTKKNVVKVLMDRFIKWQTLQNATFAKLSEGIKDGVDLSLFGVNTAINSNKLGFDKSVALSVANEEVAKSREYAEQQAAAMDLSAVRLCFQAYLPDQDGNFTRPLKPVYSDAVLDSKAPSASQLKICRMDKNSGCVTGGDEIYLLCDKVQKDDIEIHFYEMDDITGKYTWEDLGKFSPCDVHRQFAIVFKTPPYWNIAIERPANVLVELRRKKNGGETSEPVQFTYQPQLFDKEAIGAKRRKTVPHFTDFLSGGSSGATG

[3] = molecular target: T3, GST-Co-NF-kB (Capsaspora owczarzaki, UniProt F1ARL5 200-546)
T3 sequence: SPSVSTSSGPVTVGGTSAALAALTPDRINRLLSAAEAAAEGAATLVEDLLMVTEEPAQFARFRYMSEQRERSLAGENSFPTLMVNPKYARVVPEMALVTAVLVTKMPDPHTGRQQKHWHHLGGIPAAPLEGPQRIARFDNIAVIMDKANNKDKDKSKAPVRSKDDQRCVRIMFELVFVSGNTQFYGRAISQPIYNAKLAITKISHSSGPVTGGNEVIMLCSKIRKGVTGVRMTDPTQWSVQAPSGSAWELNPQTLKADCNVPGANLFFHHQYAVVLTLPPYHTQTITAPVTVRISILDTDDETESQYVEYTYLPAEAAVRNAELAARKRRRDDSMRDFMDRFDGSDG

[4] = molecular target: T4, GST-Dm-Relish (Drosophila melanogaster, UniProt Q94527 99-473)
T4 sequence: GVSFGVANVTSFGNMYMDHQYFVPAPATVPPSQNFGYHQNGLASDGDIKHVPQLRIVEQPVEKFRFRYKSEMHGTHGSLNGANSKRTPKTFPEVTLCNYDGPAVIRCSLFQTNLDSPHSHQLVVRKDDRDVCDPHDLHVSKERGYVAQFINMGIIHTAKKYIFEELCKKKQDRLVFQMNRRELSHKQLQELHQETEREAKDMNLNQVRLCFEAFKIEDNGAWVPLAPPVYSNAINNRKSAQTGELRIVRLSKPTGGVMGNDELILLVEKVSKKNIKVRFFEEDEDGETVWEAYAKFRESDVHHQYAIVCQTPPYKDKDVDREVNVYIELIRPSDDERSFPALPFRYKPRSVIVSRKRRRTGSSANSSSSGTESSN

[5] = molecular target: T5, GST-Aq-NF-kB (Amphimedon queenslandica, UniProt A9Y5G7 2-389)
T5 sequence: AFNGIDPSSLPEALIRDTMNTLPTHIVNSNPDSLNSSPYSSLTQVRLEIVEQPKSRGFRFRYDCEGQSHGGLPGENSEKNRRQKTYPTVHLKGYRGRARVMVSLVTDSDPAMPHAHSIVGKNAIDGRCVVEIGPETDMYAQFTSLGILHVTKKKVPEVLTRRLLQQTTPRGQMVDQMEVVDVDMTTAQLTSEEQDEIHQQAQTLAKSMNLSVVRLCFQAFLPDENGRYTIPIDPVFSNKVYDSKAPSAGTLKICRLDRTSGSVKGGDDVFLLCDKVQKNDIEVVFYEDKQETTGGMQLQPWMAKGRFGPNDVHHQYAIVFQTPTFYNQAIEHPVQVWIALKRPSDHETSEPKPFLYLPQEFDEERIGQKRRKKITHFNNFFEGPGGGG

[6] = molecular target: GST-Hu-p50 (Homo sapiens, UniProt P19838 7-356)
GST-Hu-p50, sequence (P19838 7-356): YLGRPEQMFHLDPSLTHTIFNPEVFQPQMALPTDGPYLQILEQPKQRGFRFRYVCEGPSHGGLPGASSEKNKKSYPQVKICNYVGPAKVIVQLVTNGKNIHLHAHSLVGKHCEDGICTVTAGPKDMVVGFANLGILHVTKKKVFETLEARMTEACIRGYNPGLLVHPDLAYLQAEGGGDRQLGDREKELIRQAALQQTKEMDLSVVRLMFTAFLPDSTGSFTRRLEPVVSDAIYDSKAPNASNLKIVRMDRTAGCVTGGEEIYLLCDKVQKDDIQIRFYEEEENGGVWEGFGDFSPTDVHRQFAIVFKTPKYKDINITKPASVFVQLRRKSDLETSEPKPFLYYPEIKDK

## CCGATTAACATCAAAAAAACCCTTGATGTTAATCGGGTCTTGATTCGCTTGACGCTGCTG
[1]
  binding signal: 4.62 z-score
[2]
  binding signal: 5.48 z-score
[3]
  binding signal: 1.11 z-score
[4]
  binding signal: 6.8 z-score
[5]
  binding signal: 6.78 z-score
[6]
  binding signal: 5.45 z-score

## CCGATTAACATCAGGGGGAACAATGATGTTAATCGGGTCTTGATTCGCTTGACGCTGCTG
[1]
  binding signal: 5.8 z-score
[2]
  binding signal: 5.75 z-score
[3]
  binding signal: 9.17 z-score
[4]
  binding signal: 3.62 z-score
[5]
  binding signal: 4.61 z-score
[6]
  binding signal: 5.11 z-score

## CCGATTAACATCAAAAGCCCCCATGATGTTAATCGGGTCTTGATTCGCTTGACGCTGCTG
[1]
  binding signal: 5.8 z-score
[2]
  binding signal: 6.19 z-score
[3]
  binding signal: 2.08 z-score
[4]
  binding signal: 6.91 z-score
[5]
  binding signal: 6.49 z-score
[6]
  binding signal: 6.29 z-score

## CCGATTAACATCAGAAAAATCCCTGATGTTAATCGGGTCTTGATTCGCTTGACGCTGCTG
[1]
  binding signal: 5.42 z-score
[2]
  binding signal: 6.84 z-score
[3]
  binding signal: 2.27 z-score
[4]
  binding signal: 9.03 z-score
[5]
  binding signal: 7.2 z-score
[6]
  binding signal: 5.46 z-score

## CCGATTAACATCAAAATGCCCCCTGATGTTAATCGGGTCTTGATTCGCTTGACGCTGCTG
[1]
  binding signal: 5.68 z-score
[2]
  binding signal: 5.66 z-score
[3]
  binding signal: 4.18 z-score
[4]
  binding signal: 5.29 z-score
[5]
  binding signal: 6.11 z-score
[6]
  binding signal: 5.37 z-score

## CCGATTAACATCAAAATACCCCTTGATGTTAATCGGGTCTTGATTCGCTTGACGCTGCTG
[1]
  binding signal: 6.2 z-score
[2]
  binding signal: 6.38 z-score
[3]
  binding signal: 4.02 z-score
[4]
  binding signal: 5.65 z-score
[5]
  binding signal: 6.58 z-score
[6]
  binding signal: 6.17 z-score

## CCGATTAACATCAGAATACCCCCTGATGTTAATCGGGTCTTGATTCGCTTGACGCTGCTG
[1]
  binding signal: 7.89 z-score
[2]
  binding signal: 5.69 z-score
[3]
  binding signal: 4.84 z-score
[4]
  binding signal: 5.26 z-score
[5]
  binding signal: 5.57 z-score
[6]
  binding signal: 5.27 z-score

## CCGATTAACATCAGGGGGTTAAATGATGTTAATCGGGTCTTGATTCGCTTGACGCTGCTG
[1]
  binding signal: 4.33 z-score
[2]
  binding signal: 4.07 z-score
[3]
  binding signal: 3.62 z-score
[4]
  binding signal: 5.86 z-score
[5]
  binding signal: 4.49 z-score
[6]
  binding signal: 4.29 z-score

## CCGATTAACATCAACACTCCCCCTGATGTTAATCGGGTCTTGATTCGCTTGACGCTGCTG
[1]
  binding signal: 5.32 z-score
[2]
  binding signal: 4.24 z-score
[3]
  binding signal: 5.26 z-score
[4]
  binding signal: 2.43 z-score
[5]
  binding signal: 4.25 z-score
[6]
  binding signal: 5.34 z-score

## CCGATTAACATCAGGGGGTTATATGATGTTAATCGGGTCTTGATTCGCTTGACGCTGCTG
[1]
  binding signal: 6.77 z-score
[2]
  binding signal: 5.64 z-score
[3]
  binding signal: 3.18 z-score
[4]
  binding signal: 6.58 z-score
[5]
  binding signal: 6.3 z-score
[6]
  binding signal: 5.59 z-score

## CCGATTAACATCACGAAAACCCCTGATGTTAATCGGGTCTTGATTCGCTTGACGCTGCTG
[1]
  binding signal: 6.45 z-score
[2]
  binding signal: 5.36 z-score
[3]
  binding signal: 2.45 z-score
[4]
  binding signal: 7.06 z-score
[5]
  binding signal: 5.3 z-score
[6]
  binding signal: 6.06 z-score

## CCGATTAACATCAGAAACTTCCCTGATGTTAATCGGGTCTTGATTCGCTTGACGCTGCTG
[1]
  binding signal: 4.46 z-score
[2]
  binding signal: 5.22 z-score
[3]
  binding signal: 2.41 z-score
[4]
  binding signal: 4.16 z-score
[5]
  binding signal: 5.51 z-score
[6]
  binding signal: 4.25 z-score
